PubChem BioAssay AID1246 (Columbia University Molecular Screening Center, 2008)
In all, about 120,000 compounds went through this assay and about 840 (0.7%) were called active. The sample holds actives, similar compounds and a random draw of the others, so the mix is not that of the screen. Unmarked numbers belong to inactive results.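 How the source made its calls: active means inhibition above the batch mean plus 3 SD, and confirmed as a hit on visual image review (cut at about 43% in these data); inconclusive means passes the inhibition cutoff but fails visual image review; inactive means the rest.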

Experiment: E-selectin induction blockers in HUVEC – imaging, immunofluorescence, high content, primary screen (AID 1246);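 further: 0% = TNF-stimulated DMSO wells and 100% = unstimulated control wells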
Details: HUVEC TNFa-induced E-selectin immunofluorescence, at 2 µM, hits give high values
Work on `CC(=O)NCCC(=O)Nc1cc(S(=O)(=O)N2CCOCC2)ccc1N1CCOCC1` yielded an inhibition of -13.3%.
For `O=C(CN(CC1CCCO1)C(=O)CNS(=O)(=O)c1ccc(F)cc1)NCc1ccco1` (centres undefined), the inhibition was -15.3%.
In the case of `COc1ccc(Cc2nnc(NC(=O)Cc3cccs3)s2)cc1`, the inhibition is reported as 83.6% (active).
In the case of `N/C(Cc1ccc([N+](=O)[O-])cc1)=N\OC(=O)COc1ccc2ccccc2c1`, the inhibition is reported as 62.5% (active).
`CCc1ccccc1NC(=S)N(CCN1CCCCCC1)Cc1ccco1` showed an inhibition of -12.7%.
For `COc1ccc(F)c(-c2nc(CN3CCC(c4ccccc4)CC3)c(C)o2)c1`, the inhibition was -28.7%.
Work on `Cc1ccc(C(=O)NC(=S)Nc2ccc(N3CCOCC3)cc2)cc1` yielded an inhibition of 2.01%.
In the case of `O=C(Cn1nnc2ccccc2c1=O)NCc1ccc(Cl)cc1`, the inhibition is reported as -24.9%.
Compound `COc1cccc(OCC(=O)NNC(=O)c2cnccn2)c1` has an inhibition of -0.48%.
For `CCN(CC)CCNS(=O)(=O)c1ccc(/C=C/C(=O)O)cc1`, the inhibition was 85.3% (active).
For `COc1ccc(S(=O)(=O)N2CCN(C(=O)c3cc(C)oc3C)CC2)cc1`, the inhibition was -37.8%.
`COc1cc(/C=N/Nc2ccc(C)cc2)cc(Br)c1O` showed an inhibition of -4.64%.
With `COc1ccc(C2CC(=O)n3c(nc4ccccc43)S2)cc1OC` (centres undefined) the inhibition was -0.21%.
In the case of `Cc1ccc(NC(=O)COc2ccc(-n3ccnc3)cc2)cc1Cl`, the inhibition is reported as 73% (active).
With `Cc1ccc(N2CCN(/N=C/c3cccs3)CC2)cc1` the inhibition was 58.4% (active).
In the case of `COc1ccc2c(c1OC)C(=O)OC2c1c(O)nc(SC)n(-c2ccccc2)c1=O` (centres undefined), the inhibition is reported as 95% (active).
For `COCc1cc(C(C)=O)ccc1OC`, the inhibition was -4.6%.
In the case of `COc1ccc(NC(=O)c2c(C)oc3c2CCCC3)cc1`, the inhibition is reported as 60.9% (active).
Compound `CCn1c(COc2ccccc2)nnc1SCC(=O)NCc1ccco1` has an inhibition of -14.4%.
In the case of `CC1CCCN(CC(O)COc2ccc3c(c2)OCO3)C1` (centres undefined), the inhibition is reported as 11.9%.
Compound `O=C(Nn1cnc2ccccc2c1=O)c1ccc([N+](=O)[O-])cc1Cl` has an inhibition of -17%.
`CCNC(=S)NNC(=O)c1ccc2ncccc2c1` gave an inhibition of 9.15%.
Work on `CCN(CC)CCNC(=O)c1ccc(NC(=O)c2c(F)cccc2Cl)cc1` yielded an inhibition of -1.94%.
With `COc1ccc(CS(=O)/C(Cl)=C(/Cl)C(=O)Nc2ccc(OC)nc2)cc1` (centres undefined) the inhibition was 99.4% (active).
`Cn1c(-c2ccc(F)cc2)cnc1SCC(=O)NNC(=O)Cc1ccccc1` showed an inhibition of -21.1%.
In the case of `O=C(CCC(=O)Nc1ccccc1)N/N=C/c1ccccc1F`, the inhibition is reported as -1.59%.
`CC1(c2ccccc2Cl)NC(=O)N(CC(=O)NC(=O)NCc2ccco2)C1=O` (centres undefined) gave an inhibition of 23.7%.
Compound `COCCCNCCOCCOc1ccc(Cl)cc1Br` has an inhibition of -28.3%.
For `Cc1cccc(NC(=O)CN2C(=O)CNC2=O)c1`, the inhibition was -1.87%.
For `Cc1ccc(-c2csc3nnc(SCC(=O)NCc4ccco4)n23)cc1`, the inhibition was -6.76%.
Work on `CN1CCN(CCCCOc2ccccc2-c2ccccc2)CC1` yielded an inhibition of -23.6%.
In the case of `COCc1ccc(C(=O)N2CCc3c([nH]c4ccccc34)C2c2ccccn2)s1` (centres undefined), the inhibition is reported as 4.79%.
For `O=C(Nc1ccnc(-c2ccncc2)n1)c1cccs1`, the inhibition was -27.2%.
`CCN(CC)S(=O)(=O)c1ccc(N(C)CCc2ccc(OC)c(OC)c2)nc1` showed an inhibition of 0.93%.
`Cc1cc(C)c(C#N)c(SCC(=O)Nc2ccccc2)n1` showed an inhibition of -29.3%.
`Cn1cc(-c2ccccc2)cc(C#N)c1=O` gave an inhibition of 3.87%.
`C=CCN(CC=C)CCOc1ccccc1[N+](=O)[O-]` showed an inhibition of -5.8%.
For `CC1CCC2(CC1)NC(=O)N(Cc1nnc(-c3cccs3)o1)C2=O` (centres undefined), the inhibition was -9.64%.
Compound `Cn1cccc1C(C#N)c1ccccc1C#N` (centres undefined) has an inhibition of 20.5%.
`Cc1cc(N2CCN(C)CC2)nc2ccc(NC(=S)N3CCOCC3)cc12` gave an inhibition of 19.6%.
`CC(C)C(c1nnnn1CCc1ccccc1)N1CCN(C(=O)c2ccco2)CC1` (centres undefined) gave an inhibition of 20.3%.
`CCOC(=O)N1CCN(C(=O)CSc2nc(C)nc3c2c(=O)n(C)c(=O)n3C)CC1` gave an inhibition of -25%.
For `Cc1cc(C)n2nc(C(=O)N(C)C(c3ccccc3)c3ccccc3)nc2n1`, the inhibition was 45.1% (active).
In the case of `Cc1ccc2c(Cl)c(C(=O)Nc3nn[nH]n3)sc2c1`, the inhibition is reported as 13%.
In the case of `CC(CC(=O)C1C(C)C=CCC1(C)C)NNC(N)=O` (centres undefined), the inhibition is reported as 13.4%.
In the case of `Cc1nc(-c2ccc(Cl)cc2)sc1C(=O)CBr`, the inhibition is reported as 24.5%.
In the case of `COc1ccc(C2N=C(N)N=C(N)N2c2ccccc2)cc1OC` (centres undefined), the inhibition is reported as 62.9% (active).
`C=CCC(C(=O)c1ccccc1)[N+](C)(C)CC=C` (centres undefined) gave an inhibition of -21.6%.
With `CCC(C)(C)NC(=O)CN(C(=O)C(=O)Nc1ccc2c(c1)OCCO2)C(C)(C)CC` the inhibition was -8.58%.
Compound `COc1ccc(-c2[nH]ncc2CN(C)Cc2cccnc2)c(F)c1` has an inhibition of -5.34%.
For `COc1ccc(-n2nnnc2SCc2nc(N)nc(N3CCOCC3)n2)cc1`, the inhibition was 61.2% (active).
In the case of `CC1=NN(C(C)C)C(=O)C1`, the inhibition is reported as 53.9% (active).
`Cc1ccc(-n2c(C)cc(C(=O)CN3C(=O)C(=O)N(C4CCCC4)C3=O)c2C)cc1` gave an inhibition of -16.5%.
In the case of `Cc1ccc(CN2CCN(Cc3ccc4ncccc4c3)CC2CCO)cc1` (centres undefined), the inhibition is reported as -11.2%.
`O=S(=O)(NCCNS(=O)(=O)c1ccccc1)c1ccccc1` gave an inhibition of -9.47%.
`CCN1C(=O)/C(=c2\s/c(=C3\Sc4ccccc4N3C)c(=O)n2C)N(C)C1=S` showed an inhibition of -4.14%.
With `CCOC(=O)c1sc(NC(=O)CSc2nnc(-c3ccco3)o2)c(C(=O)OCC)c1C` the inhibition was -40.2%.
In the case of `O=S(=O)(c1ccc2c(c1)OCCO2)N1CCc2ccccc21`, the inhibition is reported as 27.9%.
`CSc1nc(C)cc(SC(C(C)=O)C(=O)Nc2ccccc2)n1` (centres undefined) showed an inhibition of -11.9%.
In the case of `CCN(CC)c1ccc2c(Nc3ccccc3)c(C=O)c(=O)oc2c1`, the inhibition is reported as -20.2%.
For `CC1CCCC(C)N1/N=C/c1ccccc1OC(F)F` (centres undefined), the inhibition was 0.15%.
With `CC(=O)c1ccc(-c2nnc(CCC(=O)N(C)Cc3cnc4ccccn34)o2)s1` the inhibition was 4.22%.
In the case of `CCN(CCCNC(=O)CCn1c(=O)[nH]c2ccsc2c1=O)c1ccccc1`, the inhibition is reported as -8.13%.
With `O=C(c1c(Cl)nc2sccn12)N1CCCc2ccccc21` the inhibition was 79% (active).
Compound `COc1ccc(Cn2c(=O)cc(C)[nH]c2=S)cc1` has an inhibition of 5.51%.
Work on `O=C(Oc1cccc(N2C(=O)C3C4c5ccccc5C(c5ccccc54)C3C2=O)c1)c1ccco1` (centres undefined) yielded an inhibition of 13.7%.
With `Cn1c(SCC(=O)Nc2ccc(Br)cc2F)nnc1-c1ccco1` the inhibition was -23.6%.
`CNC(=O)COC(=O)c1cc(-c2ccc(OC)cc2)nc2ccccc12` gave an inhibition of -50.4%.
`CCCCC(CC)CNC(=O)C(=O)C1C(=O)Nc2ccccc21` (centres undefined) gave an inhibition of -10.1%.
Compound `CCCCN(CC(=O)NC(C)(C)C)C(=O)C(=O)Nc1ccc2c(c1)OCCO2` has an inhibition of -8.58%.
With `COC(=O)C1=C(C)N(C)C(=O)NC1c1ccc([N+](=O)[O-])o1` (centres undefined) the inhibition was 4.38%.
For `Cc1ccc(SCC(=O)NC(=O)NCc2ccco2)c(C)c1`, the inhibition was 76% (active).
Work on `COc1cccc(C(=O)Oc2cc(C)[nH]c(=O)c2[N+](=O)[O-])c1` yielded an inhibition of 21.9%.
Work on `CCCC(C)C(=O)NCc1ccncc1` (centres undefined) yielded an inhibition of 0.76%.
Compound `CCOC(=O)Nc1ccccc1N1C(=O)c2ccccc2C1=O` has an inhibition of -7.24%.
`Cc1ccc(NC(=O)c2oc3ccccc3c2C)c([N+](=O)[O-])c1` showed an inhibition of 7.01%.
`COc1ccc(C(=O)Nc2ccc(S(=O)(=O)NC(C)C)cc2)cc1` showed an inhibition of -8.02%.
For `Cc1cc(C)nc(/N=C2\NC(=O)CC(C(=O)O)N2c2ccc(Cl)cc2Cl)n1` (centres undefined), the inhibition was 48.5% (active).
Compound `COc1ccc(NC(=O)CCNS(=O)(=O)c2ccc3c(c2)c(=O)n(C)c(=O)n3C)cc1OC` has an inhibition of -38.9%.
Work on `Cc1ccc(S(=O)(=O)N(C)C)cc1NC(=O)c1ccccc1Br` yielded an inhibition of 21.2%.
In the case of `CC(=O)Nc1nc(N(C)C)nc(N(C)C)n1`, the inhibition is reported as 13.8%.
`Cc1cc(C)n2nc(SCC(N)=O)nc2n1` gave an inhibition of -29.9%.
Compound `Cc1c(Br)c([N+](=O)[O-])nn1CC(=O)N1CCN(Cc2ccccc2)CC1` has an inhibition of 8.51%.
Work on `Cc1cc(OC(=O)c2ccccc2)c([N+](=O)[O-])c(=O)[nH]1` yielded an inhibition of -11.2%.
Compound `COCCNC(=O)CN(C(=O)CCC(=O)Nc1cc(C)on1)c1ccc(C)cc1C` has an inhibition of -15.2%.
For `Clc1ccc(CN2CCN(/N=C/c3cccnc3)CC2)cc1`, the inhibition was -6.01%.
`COc1ccccc1CCNC(=O)CSc1nnc2ccc(-c3cccnc3)nn12` gave an inhibition of 23.9%.
`Fc1ccccc1Cn1cnc(NC(=S)NCCc2ccccc2)n1` gave an inhibition of -14.1%.
`COc1ccc(NC(=O)CN2C(=O)CSC2=O)cc1` gave an inhibition of -1.6%.
`CC(=O)C1(C)N(O)C(C)(C)C(c2cccs2)=[N+]1[O-]` (centres undefined) gave an inhibition of -15.7%.
`O=C(O)/C=C/c1ccc(OCCCF)cc1` showed an inhibition of -53.3%.
Compound `COCCN(C(=O)CCC(=O)Nc1nccs1)C(C(=O)NC(C)(C)C)c1ccc(Cl)cc1` (centres undefined) has an inhibition of 19.2%.
For `CSc1ncccc1C(=O)N1CCCC(CCC(=O)NCc2ccccc2F)C1` (centres undefined), the inhibition was -22.4%.
With `O=C(NCC1CCCO1)C1CCN(C2CCN(C(=O)C3CCCCC3)CC2)CC1` (centres undefined) the inhibition was 13%.
`COc1cc(C=O)c(Br)cc1OCC(=O)NCc1ccccc1` showed an inhibition of -19%.
Work on `O=C(O)CCCCOn1ccnc1` yielded an inhibition of 2.16%.
`O=C(NCc1nnc(SCC(=O)N2CCCc3ccccc32)o1)c1ccccc1F` showed an inhibition of -38.5%.
`Cc1cccc(C(=O)NNC(=O)c2cccc([N+](=O)[O-])c2)c1` showed an inhibition of -0.72%.
`O=c1[nH]c2cccnc2n(CCNc2ncc(C(F)(F)F)cc2Cl)c1=O` showed an inhibition of -0.32%.
For `CC(=O)N1CCN(S(=O)(=O)c2c(F)cc(F)c(Cl)c2F)CC1`, the inhibition was -26.7%.
In the case of `CCCCSc1nnc(-c2ccc(NC(=O)CC)cc2)n1C`, the inhibition is reported as 1.71%.
`O=C(Cc1cccs1)Nc1nnc(SCc2ccc(F)cc2)s1` showed an inhibition of -12.5%.
`COc1ccc(NC(=O)c2ccc(OC)cc2)cc1` showed an inhibition of -30.5%.
Compound `CSc1nc2nc(-c3cccc(C(F)(F)F)c3)ccn2n1` has an inhibition of -26.4%.
Compound `Cn1c(CCC(=O)Nc2ccccc2F)nnc1SCC(=O)Nc1ccccc1Cl` has an inhibition of -44.5%.
With `CCNC(=S)NNC(=O)C1CCN(Cc2ccccc2)CC1` the inhibition was -1.82%.
Compound `Nc1ccc(S(=O)(=O)Nc2nccc(/C=C/c3ccc(Br)s3)n2)cc1` has an inhibition of 11.1%.
In the case of `CC1COc2ccccc2N1S(=O)(=O)c1ccccc1` (centres undefined), the inhibition is reported as 10%.
Work on `CC(=O)c1ccc2c(ccc3ccccc32)c1` yielded an inhibition of 22.7%.
